Reference: PubChem BioAssay (NCATS)
Inconclusive results are not listed. A call without a number means that no potency is given here. Calls of active or inactive are those of the source. Calls come from the whole dose curve; as a rule, active = well fitted activation curve with a large enough effect; inconclusive = small, poorly fitted or top-dose-only effect, or another doubt; inactive = no such curve, though single readings can be large or run the other way.

Test: Cell Proliferation Assay against the TMD8 Cell Line (Caspase readout at 8 hrs) (AID 651713)
Settings: TMD8 lymphoma cells, caspase activation luminescence; series mostly up to 46.1 µM
Excerpt: One class of targeted therapeutics showing early clinical success in killing of ABC DLBCL lines are small molecule inhibitors of the Bruton tyrosine kinase (BTK) 11. Thus, we chose to investigate what additional compounds, if any, would synergize with the BTK inhibitor Ibrutinib (PCI-32765).
Prior to any combination assays, using an NCATS developed oncology compound library called the Mechanism of Interrogation Plate (MIPE), two well studied ABC DLBCL lines (TMD8 and HBL1) were screened using a cell viability assay (CellTiterGlo) and a 12-point titration series for each single agent. These initial experiments offered insight into the concentration range that offered the best coverage of activity and non-activity to assure relevant data is generated. In addition to the viability signature associated with this library, we examined the apoptotic response of each agent versus the TMD8 line as judged by caspase 3/7 activation. Activity was assayed at both 8 and 16 hour time-points to gain an appreciation of which agents induced an apoptotic response in a reasonable timeframe from a therapeutic exposure perspective. MIPE was also assayed for single agent viability in a human mesenchymal stem cell (hMSC) line as a surrogate of each library members potential therapeutic index.
The combination plates were then generated by choosing 20 of the best compounds from this single agent screen and plated in the presence of the BTK inhibitor. The first analysis was carried out using 6x6 dose response blocks for each of the 20 compounds. […] In addition to the cell viability assay, the parallel caspase 3/7 activation and viability in hMSC assays were carried out in the 10x10 format.
A total of 500 log growing TMD8 cells are seeded per well in 5 uL of a RPMI with glutamine (or Glutamax), without phenol red plus 5% FBS and 1X Pen/Strep into 1536 -solid white high base tissue culture treated Greiner One Bio Plates (789173-F) using a multidrop combi dispenser and a small sterile cassette. Compounds and controls totaling 23nL per well (negative control DMSO and positive control 9.2 uM Bortezomib-final) are immediately added to the plates using a 1536 head pin tool from Kalypsys. The plates are then covered with stainless steel gasket lids from Kalypsys and incubated for either 8 hours at 37C under 95% relative humidity with 5% CO2. After the desired incubation time, the plates are removed and allowed to reach room temperature before 3 uL of the Caspase Glo reagent (Promega) is added using an Aurora Flying Reagent Dispenser Bioraptor. The plates are then spun at 1000 rpms to remove bubbles and incubated for 15 minutes at room temperature before read on a ViewLux using a luminescent filter with a 10 second exposure. The relative luciferase units are used to calculated percent activity using DMSO as 0% and Bortezomib as 100%.
Potency is the fitted concentration of half-maximal effect.

**Q.** Which Potency does the source give for Cc1cccc(Nc2nc(N[C@@H]3CCCC[C@H]3N)ncc2C(N)=O)c1 here?
**A.** inactive

**Q.** Which Potency does the source give for CCCCOCCOc1nc(-c2ccc(C(=O)O)c(F)c2)sc1C here?
**A.** inactive

**Q.** Which Potency does the source give for O=C(O)c1ccc(O)c2ncc(N3CCOCC3)cc12 here?
**A.** inactive

**Q.** For CC(C)C[C@@H](C(=O)N[C@H](C(=O)OC1CCCC1)c1ccccc1)[C@H](O)C(=O)NO, which Potency is on record?
**A.** inactive

**Q.** For COc1c(C)cnc(Cn2cnc3c(Cl)nc(N)nc32)c1C, which Potency is on record?
**A.** inactive

**Q.** Which Potency does the source give for NC(=O)c1ccc(N(C(N)=O)c2c(F)cccc2F)nc1-c1ccc(F)cc1F here?
**A.** inactive

**Q.** With Cn1cc(-c2ccc3nnc(Sc4ccc5ncccc5c4)n3n2)cn1 as the compound, how does the Potency read?
**A.** inactive

**Q.** Which Potency does the source give for CNC(=O)c1cc(Oc2ccc(NC(=O)Nc3ccc(Cl)c(C(F)(F)F)c3)c(F)c2)ccn1 here?
**A.** inactive

**Q.** With CN(C)CCN(C)C(=O)c1ccc(NC(=O)Nc2ccc(-c3nc(N4CCOCC4)c4ccn(CC(F)(F)F)c4n3)cc2)cc1 as the compound, how does the Potency read?
**A.** 29.6 µM (active)

**Q.** Which Potency does the source give for CCC(=O)N1CCN(c2ccc(-n3c(=O)ccc4cnc5ccc(-c6cnc7ccccc7c6)cc5c43)cc2C(F)(F)F)CC1 here?
**A.** inactive

**Q.** With CCCCn1c(=O)n(Cc2ccccc2F)c(=O)c2[nH]c(Cc3ccc(NC(C)=O)cc3)nc21 as the compound, how does the Potency read?
**A.** inactive

**Q.** For OCCn1cc(-c2ccc3c(c2)CCC3=NO)c(-c2ccncc2)n1, which Potency is on record?
**A.** inactive

**Q.** For CC(O)=C(C#N)C(=O)Nc1ccc(C(F)(F)F)cc1, which Potency is on record?
**A.** inactive

**Q.** Which Potency does the source give for Cc1nn(Cc2ccccc2Cl)c(C)c1CN(C)CC(O)COc1ccc(Cl)cc1 (stereo not given) here?
**A.** inactive

**Q.** For O=C(Nc1cccc(Cl)c1)Nc1ncc(CCNc2ncnc3ccsc23)s1, which Potency is on record?
**A.** inactive

**Q.** Which Potency does the source give for COc1cc2c(cc1OC)CC(=O)N(CCCN(C)C[C@H]1Cc3cc(OC)c(OC)cc31)CC2 here?
**A.** inactive

**Q.** With CC(C)n1c(C=C[C@H](O)C[C@H](O)CC(=O)O)c(-c2ccc(F)cc2)c2ccccc21 as the compound, how does the Potency read?
**A.** inactive

**Q.** With CCCCCCCCCCCCCC(=O)N[C@H](CO)[C@H](O)c1ccc([N+](=O)[O-])cc1 as the compound, how does the Potency read?
**A.** inactive

**Q.** For COc1nc(C)cnc1NS(=O)(=O)c1cccnc1-c1ccc(-c2nnco2)cc1, which Potency is on record?
**A.** inactive

**Q.** With Cc1ccc(NC(=O)c2ccc(CN3CCN(C)CC3)cc2)cc1Nc1nc(-c2cccnc2)cs1 as the compound, how does the Potency read?
**A.** 23.5 µM (active)

**Q.** Which Potency does the source give for CCC=CC[C@H]1C(=O)CC[C@@H]1CC(=O)OC here?
**A.** inactive

**Q.** For CN1C(=O)C(Cc2c[nH]c3ccccc23)NC1=S (stereo not given), which Potency is on record?
**A.** inactive

**Q.** Which Potency does the source give for COC(=O)Nc1ccc(-c2nc(N3CCOCC3)c3cnn(C4CCN(C(=O)OC)CC4)c3n2)cc1 here?
**A.** inactive

**Q.** For Cc1cc2c(cc1C1(c3ccc(C(=O)O)cn3)CC1)C(C)(C)CCC2(C)C, which Potency is on record?
**A.** inactive

**Q.** For O=C1C(CCC(O)c2ccc(F)cc2)C(c2ccc(O)cc2)N1c1ccc(F)cc1 (stereo not given), which Potency is on record?
**A.** inactive
